Assay [1] in a line: qHTS assay to identify small molecule HDAC inhibitors - cell viability counter screen (AID 1259365). Also: series mostly up to about 92 µM; nearly all actives have a fitted effect of over 50% in size. In a few lines:
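Luminescence from CellTiter-Glo, developed 30min at room temperature, reports viability of wild-type HCT-116 cells treated 2hr with compounds at 37 C and 5% CO2 after overnight plating.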

A short description of assay [2]: qHTS assay to identify small molecule agonists of the sonic hedgehog signaling (Shh) pathway - cell viability counter screen (AID 1259366). Also: nearly all actives have a fitted effect of over 50% in size. In a few lines: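 Cytotoxicity counter screen run in the same wells as the Shh reporter assay. NIH/3T3 cells carrying a Gli1 response element–driven luciferase were treated with DMSO-dissolved compounds for 24hr, and live-cell protease activity was measured with CellTiter-Fluor.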
(In qHTS, concentration-response curves come from the screen itself.)

The nature of assay [3]: qHTS assay to identify small molecule agonists of the sonic hedgehog signaling (Shh) pathway (AID 1259368; calls by dose curve;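 also: NIH/3T3-derived 3T3Gli1-Luc cells carrying a stable Gli1-driven firefly luciferase reporter; series mostly up to about 92 µM; nearly all actives have a fitted effect of over 15% in size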). The procedure, abridged: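 Luminescence was read after 30 min at room temperature with luciferase reagent. Before that, 3T3Gli1-Luc cells (NIH/3T3 clone, stable Gli1-Luc reporter; 2,000/well) were exposed to compounds for 24 hr at 37C, 5% CO2, compounds being added 4 hr post-plating.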

In assay [4] the target is Estrogen receptor beta (Homo sapiens) (UniProt Q92731). Nature of the assay: qHTS assay to identify small molecule agonists of the estrogen receptor beta (ER-beta) signaling pathway (AID 1259377; active = well fitted activation curve with a large enough effect in the signal ratio in the repeat runs, not every such curve was filed as active; the % refers to the signal ratio). The procedure, abridged: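 HEK293T ER-beta-UAS-bla; 2% charcoal-stripped FBS; cells pre-incubated 6 hr, compound 16 hr, 37C/5% CO2; LiveBLAzer B/G FRET substrate 2 h RT; fluorescence intensity read.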
Chain of Estrogen receptor beta (Homo sapiens) (Q92731 whole entry, looked up): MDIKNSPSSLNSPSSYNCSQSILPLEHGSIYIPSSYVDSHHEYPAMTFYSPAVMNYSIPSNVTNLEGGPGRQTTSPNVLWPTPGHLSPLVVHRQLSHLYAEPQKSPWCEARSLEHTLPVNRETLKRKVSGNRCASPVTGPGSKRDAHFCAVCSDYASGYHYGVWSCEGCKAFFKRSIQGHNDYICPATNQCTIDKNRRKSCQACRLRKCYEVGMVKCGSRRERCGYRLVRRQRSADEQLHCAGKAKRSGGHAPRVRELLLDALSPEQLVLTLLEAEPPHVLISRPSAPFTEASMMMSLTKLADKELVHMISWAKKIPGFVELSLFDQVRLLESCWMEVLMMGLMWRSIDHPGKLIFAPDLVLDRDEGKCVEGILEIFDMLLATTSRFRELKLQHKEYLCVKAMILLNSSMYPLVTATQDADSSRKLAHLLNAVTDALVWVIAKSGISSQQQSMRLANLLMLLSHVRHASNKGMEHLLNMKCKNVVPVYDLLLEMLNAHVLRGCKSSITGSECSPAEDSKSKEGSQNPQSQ

A short description of assay [5]: qHTS assay to identify small molecule agonists of the androgen receptor (AR) signaling pathway in the presence of an antagonist - cell viability counter screen (AID 1259379). Also: nearly all actives have a fitted effect of over 25% in size. Also: potency is read from the fitted curve at half-maximal effect.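 As to activity change, negative = cytotoxicity: MDA-kb2 human breast cancer cells carrying an MMTV luciferase reporter; series mostly up to about 92 µM.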 In a few lines: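 Cytotoxicity counter-screen run in the same wells as the nilutamide-challenged (3.0 µM final) AR agonist assay in MDA-kb2 cells. Compounds tested at 15 concentrations for 16 h, 37 °C without CO2; CellTiter-Fluor fluorescence read.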

The nature of assay [6]: qHTS assay to identify small molecule agonists of the estrogen receptor beta (ER-beta) signaling pathway - cell viability counter screen (AID 1259380). Also: nearly all actives have a fitted effect of over 30% in size. In a few lines: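 Cell viability counter screen: CellTiter-Glo luminescence (30 min, room temperature) measured in the same wells as the beta-lactamase readout, after 16 hr compound exposure at 37C of ER-beta-bla HEK293T cells in 2% charcoal-stripped FBS medium.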

A short description of assay [7]: qHTS assay to identify small molecule antagonists of the sonic hedgehog signaling (Shh) pathway (AID 1259369; calls by dose curve; also: nearly all actives have a fitted effect of over 45% in size). The procedure, abridged: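 Antagonist mode: compound added to 3T3 Gli1-Luc cells followed by conditioned-medium stimulation, 24 h at 37 C, 5% CO2. Inhibition taken as loss of Gli1-driven luciferase luminescence.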
Assay [8] has as its target Estrogen receptor beta (Homo sapiens) (UniProt Q92731). In words: qHTS assay to identify small molecule antagonists of the estrogen receptor beta (ER-beta) signaling pathway (AID 1259378; active = well fitted inhibition curve with a large enough effect in the signal ratio in the repeat runs, not every such curve was filed as active; the % refers to the signal ratio). The procedure, abridged: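 ER-beta-UAS-bla HEK293T (GripTite) cells in 2% charcoal-stripped FBS medium were preincubated 6 hr at 37C, dosed with compound, then stimulated with 1 nM E2 (final) for 16 hr; beta-lactamase reporter read by B/G FRET fluorescence after 2 hr substrate loading.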

The target in assay [9] is Androgen receptor (Homo sapiens) (UniProt P10275). In words: qHTS assay to identify small molecule agonists of the androgen receptor (AR) signaling pathway in the presence of an antagonist (AID 1259381; calls by dose curve; also: nearly all actives have a fitted effect of over 15% in size). In a few lines: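 Agonist-mode confirmation run against 3.0 uM final nilutamide: compounds titrated at 15 concentrations onto MDA-kb2 MMTV-luciferase reporter cells. Luminescence measured with ONE-Glo following 16 hr incubation, 37C, 0% CO2.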
Chain of Androgen receptor (Homo sapiens) (P10275 whole entry, looked up): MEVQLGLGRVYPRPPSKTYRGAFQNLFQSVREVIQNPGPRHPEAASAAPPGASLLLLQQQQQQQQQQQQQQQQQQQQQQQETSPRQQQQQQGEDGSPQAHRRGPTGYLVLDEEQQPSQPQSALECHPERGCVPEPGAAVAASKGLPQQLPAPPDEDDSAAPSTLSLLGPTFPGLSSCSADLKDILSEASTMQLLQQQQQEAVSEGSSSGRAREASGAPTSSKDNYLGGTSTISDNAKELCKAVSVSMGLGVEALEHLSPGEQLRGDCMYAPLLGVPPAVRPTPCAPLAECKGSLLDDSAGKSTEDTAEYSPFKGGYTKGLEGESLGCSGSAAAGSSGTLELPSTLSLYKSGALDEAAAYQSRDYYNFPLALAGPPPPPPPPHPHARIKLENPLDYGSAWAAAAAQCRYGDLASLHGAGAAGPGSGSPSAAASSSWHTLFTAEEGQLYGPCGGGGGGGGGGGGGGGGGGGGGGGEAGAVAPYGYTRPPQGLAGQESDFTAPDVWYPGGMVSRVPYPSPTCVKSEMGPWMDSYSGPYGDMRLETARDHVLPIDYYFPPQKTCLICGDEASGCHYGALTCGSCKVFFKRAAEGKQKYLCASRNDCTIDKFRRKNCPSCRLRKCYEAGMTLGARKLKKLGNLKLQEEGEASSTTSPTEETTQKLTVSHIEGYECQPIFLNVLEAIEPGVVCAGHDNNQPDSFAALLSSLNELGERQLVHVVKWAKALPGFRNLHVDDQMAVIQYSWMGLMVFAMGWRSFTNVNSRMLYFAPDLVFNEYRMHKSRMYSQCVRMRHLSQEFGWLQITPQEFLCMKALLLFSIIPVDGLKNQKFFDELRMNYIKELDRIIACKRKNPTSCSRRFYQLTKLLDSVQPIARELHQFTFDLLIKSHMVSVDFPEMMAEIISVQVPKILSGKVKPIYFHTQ

Values without a mark were called inactive. Results filed as inconclusive are left out. Calls of active or inactive are those of the source. Unless noted, calls follow the shape of the dose curve; as a rule, active = well fitted cell-killing curve with a large enough effect in the repeat runs; inconclusive = weak or mixed curves, or effect the other way; inactive = flat fitted curve, though single readings scatter.
% is scaled to controls: 0 for no effect and ±100 for the full control effect.

For `CCOC(=O)C(C)(C)C`, the outcome in assay [1], in [3] and in [6] was inactive. Besides, the Potency entry in [2], in assay [4] and in assay [5] was “inactive” throughout.
Consider `Nc1ccc(C(=O)OCC(O)CO)cc1` (configuration not stated), for which the molecule was called inactive in assay [1], in assay [3] and in assay [6]. In addition, the Potency entry in assay [2], in assay [4] and in assay [5] was “inactive” in each case.
For `O=C1OC(=O)c2ccccc21`, the call in assay [1], in assay [3], in assay [8] and in [6] was inactive. Besides, the Potency entry in assay [2], in assay [7], in assay [4] and in [5] was “inactive” each time.
For the molecule `O=c1[nH]c(=O)c2[nH]c(=O)[nH]c2[nH]1`, the activity change, negative = cytotoxicity in [1] is 0.314% [at 8.39 µM]; in assay [5] it was -1.23% [at 8.39 µM]; in assay [6] it was 0.228% [at 8.39 µM]. Also, in assay [2], the viability change, negative = cytotoxic was -3.05% [at 8.39 µM]. Moreover, the activity change in assay [3] was 0.435% [at 8.39 µM]. Moreover, the activity change, negative = inhibition in [7] was 16.8% [at 8.39 µM]. Also, the activation in [4] is -1.14% [at 8.39 µM]. Moreover, the activity, negative = inhibition in assay [8] is 11.9% [at 8.39 µM].
On to `CC(=O)OCC(=O)[C@@]1(O)[C@H](OC(C)=O)C[C@H]2[C@@H]3CCC4=CC(=O)C=C[C@]4(C)[C@@]3(F)[C@@H](O)C[C@@]21C`, for which the outcome in [1], in assay [3] and in assay [6] was inactive. Besides, the Potency entry in [2], in assay [7] and in [5] was “inactive” each time.
On to `Cc1oc(=O)oc1CN1CCN(c2cc3c(cc2F)c(=O)c(C(=O)O)c2n3C(C)S2)CC1` (configuration not stated), for which the molecule was classed as inactive in assay [1], in assay [3] and in assay [6]. For the same molecule, the Potency result in [2], in assay [4] and in assay [5] was “inactive” each time.
As for `Cc1ccccc1OCC1CO1` (configuration not stated), the call in assay [1], in assay [3] and in [6] was inactive. Also, the Potency result in assay [2], in assay [7], in assay [4] and in assay [5] was “inactive” in each case.
Consider `CCCCC(CC)COC(=O)c1ccccc1` (configuration not stated), for which the molecule was called inactive in assay [1], in [3], in assay [8] and in assay [6]. Further, the Potency entry in [2], in assay [4] and in [5] was “inactive” in each case.
Consider `CCC(C)N` (configuration not stated), for which the call in assay [1], in assay [3] and in [6] was inactive. Also, the Potency entry in assay [2], in assay [7], in [4] and in assay [5] was “inactive” each time.
Take `OC(CCN1CCCCC1)(c1ccccc1)c1ccccc1`: the molecule was called inactive in assay [1], in assay [3], in assay [6] and in [9]. In addition, the Potency entry in assay [2], in [7] and in assay [5] was “inactive” in each case.
Turning to `CC1=NN(c2ccc(S(=O)(=O)O)cc2)C(=O)C1N=Nc1ccccc1` (configuration not stated), the molecule was classed as inactive in assay [1], in assay [3] and in [6]. In addition, in [7], the Potency entry is “inactive”. In addition, the Potency in assay [5] is 30.6 µM (active).
As for `CCC1Nc2cc(Cl)c(S(N)(=O)=O)cc2S(=O)(=O)N1` (configuration not stated), the outcome in assay [1], in [3], in assay [8] and in assay [6] was inactive. In addition, the Potency result in assay [2], in assay [4] and in assay [5] was “inactive” each time.
As for `CC(C)(c1ccc(Oc2ccc3c(c2)C(=O)OC3=O)cc1)c1ccc(Oc2ccc3c(c2)C(=O)OC3=O)cc1`, the outcome in [1], in [3], in assay [8] and in assay [6] was inactive. The Potency result in [2], in assay [4] and in assay [5] was “inactive” each time.
Regarding `C=COCCOCCOC=C`, the molecule was called inactive in assay [1], in [3], in assay [8] and in [6]. For the same molecule, the Potency result in assay [2], in assay [4] and in [5] was “inactive” throughout.
With `C=C[Si](C)(C)O[Si](C)(C)C=C`, the outcome in assay [1], in [3] and in [6] was inactive. The Potency result in [2], in assay [7] and in assay [5] was “inactive” each time.
For the molecule `CC(C)COC(=O)COc1ccc(Cl)cc1Cl`, the molecule was called inactive in assay [1], in assay [3], in assay [8], in [6] and in assay [9]. Further, the Potency result in assay [2], in [7], in assay [4] and in [5] was “inactive” each time.
Regarding `CC(=O)/C=C/c1ccco1`, the call in assay [1], in assay [3] and in assay [6] was inactive. Further, the Potency entry in [2], in assay [7] and in [5] was “inactive” each time.
With `CCC(C)(C)C1CCC(=O)CC1`, the molecule was classed as inactive in [1], in assay [3], in [6] and in assay [9]. Further, the Potency result in assay [2], in assay [7] and in [5] was “inactive” in each case.
`CCCCOC(=O)C(C)OC(=O)CCC` (configuration not stated): the result in [1], in [3], in assay [8] and in assay [6] was inactive. Further, the Potency result in assay [2], in assay [4] and in assay [5] was “inactive” throughout.
`CCCCCC1CCCC(=O)O1` (configuration not stated): the outcome in assay [1], in assay [3], in assay [8] and in assay [6] was inactive. The Potency entry in assay [2], in [7], in assay [4] and in assay [5] was “inactive” throughout.
Regarding `CCN1CN(CC)CN(CC)C1`, the molecule was classed as inactive in assay [1], in assay [3], in assay [8] and in [6]. The Potency result in assay [2], in assay [4] and in assay [5] was “inactive” in each case.
Turning to `CCCCCCCCCCCCCCCC(=O)NCCO`, the outcome in assay [1], in assay [3] and in assay [6] was inactive. Moreover, the Potency entry in assay [2] and in assay [5] was “inactive” each time.
For the molecule `Cc1cc(O)c2c(c1)C(=O)c1cccc(O)c1C2=O`, the molecule was called inactive in assay [1], in assay [3], in assay [8] and in assay [6]. Further, the Potency entry in assay [2], in assay [7], in [4] and in assay [5] was “inactive” throughout.
Regarding `O=C(c1ccc2c(c1)C(=O)OC2=O)c1ccc2c(c1)C(=O)OC2=O`, the call in assay [1], in [3], in [8] and in assay [6] was inactive. The Potency entry in assay [2], in assay [7], in assay [4] and in [5] was “inactive” throughout.
As to `Cc1nc2n(c(=O)c1CCN1CCC(C(=O)c3ccc(F)cc3)CC1)CCS2`, the outcome in assay [1], in assay [3], in assay [6] and in assay [9] was inactive. Further, the Potency result in [2] and in assay [5] was “inactive” each time.
Take `O=C(Oc1ccccc1C(=O)O)c1ccccc1O`: the outcome in [1], in [3] and in assay [6] was inactive. Besides, the Potency entry in assay [2] and in assay [5] was “inactive” throughout.
Consider `CCC(O)C(C)(C)C` (configuration not stated), for which the outcome in [1], in assay [3] and in assay [6] was inactive. In addition, the Potency entry in assay [2], in [7] and in assay [5] was “inactive” each time.
On to `CCNC(=O)NCCCOc1cccc(CN2CCCCC2)c1`, for which the molecule was called inactive in assay [1], in assay [3] and in assay [6]. The Potency result in [2], in assay [7] and in assay [5] was “inactive” throughout.
In the case of `COc1ccc(/C=N/NC(=O)c2ccncc2)cc1OC`, the call in assay [1], in [3], in assay [6] and in assay [9] was inactive. The Potency result in [2], in assay [7], in assay [4] and in assay [5] was “inactive” in each case.
Take `CO/N=C(/C(=O)N[C@@H]1C(=O)N2C(C(=O)O)=C(Cn3nnc(C)n3)CS[C@H]12)c1csc(N)n1`: the molecule was called inactive in assay [1], in [3] and in assay [6]. The Potency result in assay [7], in assay [4] and in assay [5] was “inactive” each time.
